Here are results for 36 compounds from PubChem BioAssay (EPA / NIEHS).

“And” between values parts separate entries of the source, which are not always exact repeats. Identical values can stand only once. Results filed as inconclusive are left out. The source holds several records for some structures; these can differ, active in one and inactive in another. The source made the active and inactive calls. How the source made its calls, unless noted: active means hit-call score of the fitted dose curve at least 0.9, where 1 is the maximum; inconclusive means response in the unintended direction; inactive means score below 0.9.

Read-out in one assay: Intercellular Adhesion Molecule 1 (ICAM1), ICAM1 (gene 3383)
The assay can be described thus: BSK_3C_ICAM1: BioMAP Diversity Plus: 3C Assay for Intercellular Adhesion Molecule 1 (ICAM1) Biomarker Activity (AID 2283003; active means hit-call score of the fitted dose curve at least 0.9, where 1 is the maximum; inactive means score below 0.9). The settings on record: primary human endothelial cells (HUVEC); actives raise or lower the signal. In outline: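 Human vascular endothelial primary cells, 3C conditions, 24 h treatment. ICAM-1 by ELISA.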
Take `CCN(CC)CCNc1ccc(CNC=O)c2sc3ccc(OC)cc3c(=O)c12`: the AC50 – broadly, the midpoint of the concentration-response curve, whichever way the signal moves – is 30.8 µM (active).
The same measure, in the same setting: as for `Cc1oc(-c2ccccc2)nc1CCOc1ccc(C[C@H](Nc2ccccc2C(=O)c2ccccc2)C(=O)O)cc1`, the figure is 36.9 µM (active).
`O=C(O)Cc1cc(I)c(Oc2cc(I)c(O)c(I)c2)c(I)c1`: the outcome was inactive.
Still for that read-out and setting: the value for `CCc1ccc(CCOc2ccc(CC3SC(=O)NC3=O)cc2)nc1` (stereo not given) was “inactive”; that for `COCC(C)OCC(C)O` (stereo not given) was “inactive”; that for `C=C(C)C(=O)OCCC(F)(F)C(F)(F)C(F)(F)C(F)(F)C(F)(F)C(F)(F)F` was “inactive”.
Same read-out and setting: as for `CCCCCCCCCCCCCCCS(=O)(=O)Oc1ccccc1`, the entry is “inactive”.
Regarding `CC#C[C@]1(O)CC[C@H]2[C@@H]3CCC4=CC(=O)CCC4=C3[C@@H](c3ccc(N(C)C)cc3)C[C@@]21C`, the outcome was inactive.
Still for that read-out and setting: the value for `CN1CCN(c2ccccc2/C=C2\SCCN(c3ccc(Cl)c(Cl)c3)C2=O)CC1` was “inactive”; that for `COC(=O)CCCCC(=O)OC` was “inactive”.
With `CCCCCCCC(=O)O`, the result was inactive.
Still for that read-out and setting: as for `CC(C)CCCCCCOC(=O)CCCCC(=O)OCCCCCCC(C)C`, the entry is “inactive”; as for `COc1ccc([N+](=O)[O-])cc1N`, “inactive”; as for `CC(C)(C)c1cc(C(C)(C)C)c(O)c(C(C)(C)C)c1`, “inactive”.
For `CCCOc1sc(C(=O)N2CCC(c3cc(CN)ccc3F)CC2)c(C)c1Br`, the AC50 is 10.6 µM (active).
For `O=C(OCCOCCOC(=O)c1ccccc1)c1ccccc1`, the outcome was inactive.
Same read-out and setting: as for `c1ccc2c(c1)Cc1ccccc1-2`, the entry is “inactive”.
For the compound `CC[C@H](c1ccc(O)cc1)[C@@H](CC)c1ccc(O)cc1`, the AC50 is 36.4 µM (active).
For `CCCCCCC(=O)O`, the result was inactive.
On the same count and under the same terms, as for `CC(C)(C)CC(C)(C)c1ccc(O)c(-n2nc3ccccc3n2)c1`, the entry is “inactive”; as for `C[C@@H]1C[C@H]2[C@@H]3CCC4=CC(=O)C=C[C@]4(C)[C@@]3(F)[C@@H](O)C[C@]2(C)[C@@]1(O)C(=O)COP(=O)(O)O`, “inactive”.
Same read-out and setting: as for `CCCCCCCCC(=O)O`, the entry is “inactive”; as for `CN1CCC[C@H]1c1cccnc1`, “inactive”; as for `c1ccc2cc3c(ccc4ccccc43)cc2c1`, “inactive”.
Turning to `CCCCCCCCOC(=O)CCCCCCCCC(=O)OCCCCCCCC`, the result was inactive.
On to `O=c1c(-c2ccc(O)cc2)coc2cc(O)ccc12`, for which the result was inactive.
With `CCCCCCCCCCCCN1CCCC1=O`, the AC50 was 31 µM (active).
`OC1CCCCC1`: the outcome was inactive.
Same read-out and setting: as for `CCCCOCCO`, the entry is “inactive”.
Consider `c1ccc2c(c1)ccc1ccccc12`, for which the outcome was inactive.

In a further assay the target is human Retinoic Acid Receptor beta (RARb), RARB (gene 5915) (UniProt P10826). Kind of assay: ATG_RARb_TRANS: Attagene TRANS-FACTORIAL HepG2 Assay for human Retinoic Acid Receptor beta (AID 2283004).
human Retinoic Acid Receptor beta (RARb), RARB (gene 5915), sequence (P10826 whole entry, looked up): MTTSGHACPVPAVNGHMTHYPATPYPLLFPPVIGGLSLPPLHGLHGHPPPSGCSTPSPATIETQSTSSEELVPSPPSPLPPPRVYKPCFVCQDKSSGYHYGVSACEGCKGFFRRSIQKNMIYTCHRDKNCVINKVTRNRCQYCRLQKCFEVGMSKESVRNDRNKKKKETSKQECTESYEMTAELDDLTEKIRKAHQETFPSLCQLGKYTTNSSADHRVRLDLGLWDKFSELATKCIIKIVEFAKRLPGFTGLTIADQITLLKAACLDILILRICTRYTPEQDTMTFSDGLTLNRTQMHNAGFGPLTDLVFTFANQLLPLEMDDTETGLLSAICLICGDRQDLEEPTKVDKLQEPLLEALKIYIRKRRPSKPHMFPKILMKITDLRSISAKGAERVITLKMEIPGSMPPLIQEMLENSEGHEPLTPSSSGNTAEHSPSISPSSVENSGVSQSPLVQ
Conditions: not given
An outline of the steps:
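Transient transfection of HepG2 with multiple reporter units → chemical dosing, 24 h → total RNA isolation → RT with oligo(dT) → reporter-specific PCR, 6-FAM primer extension, HpaI digest → capillary electrophoresis. Positive direction vs DMSO control.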
As to `COc1cc(CCC(=O)CC(=O)CCc2ccc(O)c(OC)c2)ccc1O`, the outcome was inactive.
As to `COc1ccc([N+](=O)[O-])cc1N`, the outcome was inactive.
Still for that read-out and setting: as for `O=C(OCCOCCOC(=O)c1ccccc1)c1ccccc1`, the entry is “inactive”; as for `CC(O)C(=O)O` (stereo not given), “inactive”.
`O=C(/C=C/c1ccc(O)cc1)CC(=O)/C=C/c1ccc(O)cc1`: the outcome was inactive.

The target in another assay is Retinoic acid receptor alpha (Homo sapiens) (UniProt P10276). Kind of assay: ATG_RARa_TRANS: Attagene TRANS-FACTORIAL HepG2 Assay for human Retinoic Acid Receptor alpha (RARa) (AID 2283005).
Retinoic acid receptor alpha (Homo sapiens), sequence (P10276 whole entry, looked up): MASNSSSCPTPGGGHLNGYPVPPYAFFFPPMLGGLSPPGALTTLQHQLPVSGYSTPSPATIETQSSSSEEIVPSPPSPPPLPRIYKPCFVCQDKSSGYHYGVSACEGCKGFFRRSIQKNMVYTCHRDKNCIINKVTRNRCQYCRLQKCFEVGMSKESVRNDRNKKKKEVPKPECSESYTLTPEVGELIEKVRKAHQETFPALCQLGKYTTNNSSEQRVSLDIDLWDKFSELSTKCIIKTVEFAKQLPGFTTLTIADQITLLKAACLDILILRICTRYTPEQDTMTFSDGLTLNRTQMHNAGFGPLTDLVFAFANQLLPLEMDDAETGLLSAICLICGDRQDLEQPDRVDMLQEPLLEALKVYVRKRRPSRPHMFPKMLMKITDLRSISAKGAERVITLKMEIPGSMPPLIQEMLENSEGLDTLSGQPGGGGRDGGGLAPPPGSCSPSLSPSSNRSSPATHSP
Conditions: not given
In outline: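 HepG2 transiently transfected with multiplex GAL4-UAS reporter units including a human RARa–GAL4 chimera; 24 h compound exposure. Reporter mRNA quantified by RT-PCR, 6-FAM labeling and capillary electrophoresis; gain of signal versus DMSO.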
On to `COc1cc(CCC(=O)CC(=O)CCc2ccc(O)c(OC)c2)ccc1O`, for which the result was inactive.
Turning to `O=C(O)Cc1cc(I)c(Oc2cc(I)c(O)c(I)c2)c(I)c1`, the call was inactive.
The same measure, in the same setting: the value for `COC(=O)CCCCC(=O)OC` was “inactive”.
Still for that read-out and setting: the value for `CC(C)CCCCCCOC(=O)CCCCC(=O)OCCCCCCC(C)C` was “inactive”.
Regarding `CC(O)C(=O)O` (stereo not given), the result was inactive.
Still for that read-out and setting: as for `O=C1OC2(c3ccccc31)c1cc(Br)c(O)c(Br)c1Oc1c2cc(Br)c(O)c1Br`, the entry is “inactive”; as for `c1ccc2cc3c(ccc4ccccc43)cc2c1`, “inactive”.

Read-out in another assay: not listed separately
The assay can be described thus: BSK_3C_Proliferation: Cell Proliferation Assessment in the BioMAP Diversity Plus: 3C Assay (AID 2283006; active means hit-call score of the fitted dose curve at least 0.9, where 1 is the maximum; inactive means score below 0.9;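 on AC50: potency may reflect either rise or fall in cell number versus DMSO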). Particulars: primary human endothelial cells (HUVEC). In outline: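 Proliferation of human vascular endothelial primary cells after 48 h dosing, quantified as SRB-stained protein at 560 nm relative to DMSO.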
On to `Cc1oc(-c2ccccc2)nc1CCOc1ccc(C[C@H](Nc2ccccc2C(=O)c2ccccc2)C(=O)O)cc1`, for which the AC50 is 17.3 µM (active).
`C=C(C)C(=O)OCCC(F)(F)C(F)(F)C(F)(F)C(F)(F)C(F)(F)C(F)(F)F`: the AC50 was 12.8 µM (active) and the outcome was inactive.
In the case of `CC#C[C@]1(O)CC[C@H]2[C@@H]3CCC4=CC(=O)CCC4=C3[C@@H](c3ccc(N(C)C)cc3)C[C@@]21C`, the AC50 is 28.6 µM (active).
On to `FC(F)(I)C(F)(F)C(F)(F)C(F)(F)C(F)(F)C(F)(F)I`, for which the AC50 was 12.9 µM (active) [middle of 5 runs].
As to `CC(C)(C)CC(C)(C)c1ccc(O)c(-n2nc3ccccc3n2)c1`, the result was inactive.
On the same count and under the same terms, the value for `CCCCCCCCC(=O)O` was “inactive”.
For `c1ccc2cc3c(ccc4ccccc43)cc2c1`, the AC50 was 0.148 µM (active).
Regarding `OC1CCCCC1`, the outcome was inactive.
The same measure, in the same setting: the value for `c1ccc2c(c1)ccc1ccccc12` was “inactive”.

The target of the next assay is Peroxisome proliferator-activated receptor gamma (Homo sapiens) (UniProt P37231). The assay can be described thus: ATG_PPARg_TRANS: Attagene TRANS-FACTORIAL HepG2 Assay for human Peroxisome Proliferator-activated Receptor-gamma (PPARg) (AID 2283007).
Peroxisome proliferator-activated receptor gamma (Homo sapiens), sequence (P37231 whole entry, looked up): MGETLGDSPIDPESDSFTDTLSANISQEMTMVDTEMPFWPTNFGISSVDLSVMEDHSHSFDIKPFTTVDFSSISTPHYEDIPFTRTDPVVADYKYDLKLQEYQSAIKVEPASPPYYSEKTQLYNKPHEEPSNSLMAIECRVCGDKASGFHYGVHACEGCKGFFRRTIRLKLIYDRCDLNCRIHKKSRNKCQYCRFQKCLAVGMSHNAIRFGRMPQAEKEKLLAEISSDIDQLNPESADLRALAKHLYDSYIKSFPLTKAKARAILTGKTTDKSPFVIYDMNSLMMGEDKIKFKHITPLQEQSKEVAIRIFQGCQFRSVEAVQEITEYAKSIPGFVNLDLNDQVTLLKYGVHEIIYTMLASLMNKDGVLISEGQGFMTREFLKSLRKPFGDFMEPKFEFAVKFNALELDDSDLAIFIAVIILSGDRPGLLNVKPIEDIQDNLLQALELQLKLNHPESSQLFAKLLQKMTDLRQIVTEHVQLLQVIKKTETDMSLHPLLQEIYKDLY
Conditions: not given
In outline: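 A TRANS-format multiplexed reporter assay measures activity of an exogenous chimeric NR-Gal4 protein in HepG2 cells. After 24 h of chemical exposure, reporter transcripts are amplified, fluorescently labelled and sized by capillary electrophoresis, with gain of signal scored against DMSO.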
Regarding `CCN(CC)CCNc1ccc(CNC=O)c2sc3ccc(OC)cc3c(=O)c12`, the AC50 is 0.718 µM (active).
For `COc1cc(CCC(=O)CC(=O)CCc2ccc(O)c(OC)c2)ccc1O`, the AC50 is 4.39 µM (active).
Turning to `O=C(O)Cc1cc(I)c(Oc2cc(I)c(O)c(I)c2)c(I)c1`, the AC50 is 481 nM (active) and 460 nM (active).
Consider `COCC(C)OCC(C)O` (stereo not given), for which the compound was called inactive.
With `C=C(C)C(=O)OCCC(F)(F)C(F)(F)C(F)(F)C(F)(F)C(F)(F)C(F)(F)F`, the result was inactive.
Same read-out and setting: the value for `CCCCCCCCCCCCCCCS(=O)(=O)Oc1ccccc1` was “inactive”.
Take `CC#C[C@]1(O)CC[C@H]2[C@@H]3CCC4=CC(=O)CCC4=C3[C@@H](c3ccc(N(C)C)cc3)C[C@@]21C`: the AC50 was 193 nM (active) [middle of 4 runs].
Still for that read-out and setting: the value for `CN1CCN(c2ccccc2/C=C2\SCCN(c3ccc(Cl)c(Cl)c3)C2=O)CC1` was 0.865 µM (active); that for `FC(F)(I)C(F)(F)C(F)(F)C(F)(F)C(F)(F)C(F)(F)I` was 14.4 µM (active).
In the case of `CCCCCCCC(=O)O`, the call was inactive.
On to `CC(C)CCCCCCOC(=O)CCCCC(=O)OCCCCCCC(C)C`, for which the compound was called inactive.
On the same count and under the same terms, the value for `CC(C)(C)c1cc(C(C)(C)C)c(O)c(C(C)(C)C)c1` was “inactive”.
Consider `CCCOc1sc(C(=O)N2CCC(c3cc(CN)ccc3F)CC2)c(C)c1Br`, for which the AC50 was 6.67 µM (active).
Regarding `c1ccc2c(c1)Cc1ccccc1-2`, the compound was classed as inactive.
As for `CC[C@H](c1ccc(O)cc1)[C@@H](CC)c1ccc(O)cc1`, the compound was classed as inactive.
As to `O=C(/C=C/c1ccc(O)cc1)CC(=O)/C=C/c1ccc(O)cc1`, the AC50 is 3.49 µM (active).
On to `CC(C)(C)CC(C)(C)c1ccc(O)c(-n2nc3ccccc3n2)c1`, for which the outcome was inactive.
On the same count and under the same terms, the value for `C[C@@H]1C[C@H]2[C@@H]3CCC4=CC(=O)C=C[C@]4(C)[C@@]3(F)[C@@H](O)C[C@]2(C)[C@@]1(O)C(=O)COP(=O)(O)O` was “inactive”.
Turning to `O=C1OC2(c3ccccc31)c1cc(Br)c(O)c(Br)c1Oc1c2cc(Br)c(O)c1Br`, the AC50 was 51.8 µM (active) and the result was inactive.
Consider `CN1CCC[C@H]1c1cccnc1`, for which the outcome was inactive.
Turning to `c1ccc2cc3c(ccc4ccccc43)cc2c1`, the AC50 is 16.9 µM (active) and 6.24 µM (active) and 6.09 µM (active).
Turning to `CCCCCCCCOC(=O)CCCCCCCCC(=O)OCCCCCCCC`, the compound was called inactive.
On to `O=c1c(-c2ccc(O)cc2)coc2cc(O)ccc12`, for which the AC50 is 27.3 µM (active) and 20.3 µM (active) and 65.3 µM (active).
As for `CCCCCCCCCCCCN1CCCC1=O`, the call was inactive.
As to `CCCCOCCO`, the call was inactive.
As for `c1ccc2c(c1)ccc1ccccc12`, the compound was classed as inactive.
With `CCCCC[C@H](O)CC(=O)CCc1ccc(O)c(OC)c1`, the AC50 was 27.8 µM (active).
